Test results taken from PubChem BioAssay (NCI).
This is part of a sample that, as a whole, favours compounds with a hit. Of some 83,000 tested, about 20% had one in any assay.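 Cells were grown in 96-well plates and exposed to the test compound at a single concentration for 48 hours; results are reported as percent growth, with values below 10 considered active.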 Unmarked numbers belong to inactive results. Activity calls are given as the source filed them.

test system: COLO 205 colon; assay: NCI-60 one-dose screen, 48 h (100 = growth as untreated, 0 = no growth, -100 = all killed); details: 10 µM unless noted

SMILES | growth
CC(C)=CCCC(C)c1ccc(C)c2c1OCN(CC1CCNCC1)C2 (centres undefined) | 75.9%
COc1ccc(C2CC(c3ccc4c(c3)OCO4)=NN2C=O)cc1 (centres undefined) | 115%
COc1cc(-c2nc3sc4c(c3c(=O)[nH]2)CCCCCC4)cc(OC)c1OC | -24.2% (active)
O=C(C(=O)N1CCOCC1)c1cn(CCCn2cc(C(=O)C(=O)N3CCOCC3)c3ccccc32)c2ccccc12 | 105%
COc1ccc(/C=C2/SC(=Nc3c(C)nn(-c4ccccc4)c3N)NC2=O)cc1 | 43.7%
C/C(=C\CCc1ccoc1)CC/C=C(\C)CCCN1CCOCC1 | 40.9%
CO[C@H]1/C=C/O[C@@]2(C)Oc3c(C)c(O)c4c(O)c(c(/C=N/N5C(C)CN(Cc6ccc(C#N)cc6)CC5C)c(O)c4c3C2=O)NC(=O)/C(C)=C\C=C\[C@H](C)[C@H](O)[C@@H](C)[C@@H](O)[C@@H](C)[C@H](OC(C)=O)[C@@H]1C (some centres undefined) | 1.58% (active)
CCOC(=O)CNC(=O)C1(NC(=O)CNC(=O)OCc2ccccc2)CCCC1 | 120%
COc1cnc2c(c1)C(=O)c1c-2n(CCCNC(C)C)c(=O)c2cc(F)ccc12 | -19.7% (active)
Nc1ccc2c(c1Br)Cc1ccccc1-2 | 99.2%
O=C1OC2(c3ccccc31)c1ccccc1-c1ccccc12 | 81.7%
CCCCCCCCN(CCO)CCCCCCCC | 107%
Nc1ccc2c(c1)C(=O)c1cc(Cl)c(Cl)cc1-2 | 83.5%
O=C(/C=C/c1cccc(Nc2ccnc3cc(Cl)ccc23)c1)c1ccc(Cl)cc1 | 80.1%
COc1ccc(NC(=O)c2ccccc2-c2ccccc2)c(C(N)=O)c1 | 9.95% (active)
CC(=O)N1N=C(c2ccc(Cl)cc2)CC1c1c(C)nn(-c2ccccc2)c1N(C)Cc1ccccc1 (centres undefined) | 74.9%
O=C(N/N=C/c1cccc(O)c1O)c1ccccc1 | 5.29% (active)
Clc1ccc(C2c3ccccc3-c3nccn32)c(Cl)c1 (centres undefined) | 97.2%
OCc1n(Cc2ccc3ccccc3c2)cc[n+]1Cc1ccc2ccccc2c1 | 23.1%
CCOC(=O)c1cnc2c(C)cc(C)cc2c1NCCCN(C)C | 17.4%

SMILES | growth
Cc1nn(-c2ccccc2)cc1/C=C1\SC(N2CCCCC2)=NC1=O | 66.9%
OCCCc1n(Cc2ccc3ccccc3c2)c2ccccc2[n+]1Cc1ccc2ccccc2c1 | -58.9% (active)
Cc1ccccc1NC(=O)NC(CC(N)=O)c1ccc2c(c1)nc(-c1cccc(Oc3ccc(C(C)(C)C)cc3)c1)n2CCCN1CCCCC1C (centres undefined) | -65.6% (active)
CC[C@@H](C)/C=C(C)/C=C/C(=O)c1c(O)c(-c2ccc(O)cc2)cn(OC2CC(=O)CCC(C)OC(=O)CC2O)c1=O (some centres undefined) | 67.8%
COc1ccc2c(c1)c(CC(=O)[Se]C)c(C)n2C(=O)c1ccc(Cl)cc1 | 50.1%
CC(=O)/C(=C/c1ccc(Cl)cc1)C(=O)c1ccccc1 | 111%
O=C1c2cccc(NCCN=Cc3ccccc3O)c2C(=O)c2c(NCCN=Cc3ccccc3O)cccc21 | 8.33% (active)
c1ccc(CN=C(NCc2ccccc2)NCc2ccccc2)cc1 | 41.3%
COc1ccccc1-n1c(-c2ccc(O)cc2C)cn2c3c(=O)[nH]c(=O)n(C)c3nc12 | 102%
COc1ccc(-c2cnc(SCC(=O)Nc3ccc(-c4nc5ccccc5s4)cc3)n2-c2ccc(OC)cc2)cc1 | 112%
COc1cc(Cl)cc(-c2nn(-c3cccc(NC(=O)c4cc(C(F)(F)F)cc(C(F)(F)F)c4)c3)cc2-c2ccncc2)c1 | 88.7%
COc1c(O)cc2c(c1CC=C(C)C)OC(=O)c1c(cc(O)c(CC=C(C)C)c1O)O2 | 107%
O=C1/C(=C/c2cccc(Cl)c2)CCc2ccccc21 | 111%
CCNCCCn1c2c(c3ccc(F)cc3c1=O)C(=O)c1cc(OC)cnc1-2 | -32% (active)
CCN(CC)c1ccc(N=C2C=CC(=O)C=C2NC(C)=O)cc1 | 96.8%
N#Cc1c(-c2ccccc2)cc(-c2ccccc2)n(CCC(=O)O)c1=O | 61.2%
COc1ccc2nc(NC(=O)CN3CCn4c(nnc4C(F)(F)F)C3)sc2c1 | 109%
O=C1NC(=O)/C(=C\c2ccco2)S1 | 91.4%
O=C1CNc2cc(Cl)ccc2N1 | 106%
